Bioassay records as filed in PubChem BioAssay.
IMPase inh – IMPase inhibition in cells; P97697; CHO-M1 cells, IP1 accumulation, HTRF TR-FRET ratio; inhibition (IP1 accumulation), % at 46.1 µM; 120,000 tested, under 10 active; AID 901; active = well fitted curve in the direction sought with a large enough effect in the signal ratio, not every such curve was filed as active; inconclusive = small, poorly fitted or top-dose-only effect, or a change in a side signal; inactive = no such curve, though single readings can be large or run the other way; the % refers to the signal ratio;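 note: cells stimulated with carbachol in lithium chloride buffer; higher means more IMPase inhibition seen as more IP1 and lower FRET ratio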
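The IP-One HTRF competitive assay in carbachol-stimulated CHO-M1 cells quantifies cellular IP1. Compounds spanned up to 46 uM final, and activity is expressed as AC50 from concentration-response fits of the ratio and donor data.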
PNC assembly inh – perinucleolar compartment assembly inhibition | PC3M PTB-GFP, PNC prevalence imaging, 16 h; stronger effect = lower value | activity change (PNC), negative = inhibition, % at 10 µM | actives 3.1% (n = 140,000) | AID 2417;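 active = readout at or below -70, meaning at least 70% loss of cells showing the perinucleolar compartment, a nuclear body marking cancer cells; inconclusive = readout between -30 and a set limit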
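PC3M cells stably expressing PTB-GFP, 750–1000 cells/well, treated 16 h at 37 °C with compound (23 nl of library stock), in duplicate. After paraformaldehyde fixation and Hoechst stain, imaged at 20x; PNC prevalence scored by image analysis.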
12-hLO inh – inhibitors of human 12-lipoxygenase (ALOX12); Potency, µM (titrated, usually from 57.1 µM), actives largely listed as inhibitors; purified 12-hLO, xylenol orange hydroperoxide absorbance; actives 0.12% (n = 150,000); P18054; active = well fitted curve in the direction sought with a large enough effect; inconclusive = small, poorly fitted or top-dose-only effect, or another doubt; inactive = no such curve, though single readings can be large; an effect the other way counts as inactive or inconclusive; note: nearly all actives have a fitted effect of over 55% in size
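Lipoxygenase turnover measured by absorbance at 573 and 405 nm after Fe-XO development. Human 12hLO 150 nM, arachidonate 40 uM, pH 7.0 Hepes buffer with detergent; 15 min compound preincubation, 30 min reaction.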
HPGD inh – inhibitors of human 15-hydroxyprostaglandin dehydrogenase (HPGD); Potency, µM, actives largely listed as inhibitors; purified HPGD, NADH fluorescence kinetic, PGE2 substrate; actives 4.3% (n = 150,000); P15428
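NADH formation kinetics: reaction with 30 uM PGE2 and 1 mM NAD+ (final), 20 nM enzyme, Tris-HCl pH 8 with Tween 20, after 15 min compound preincubation at room temperature. Fluorescence change, last versus first of five reads.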
ALDH1A1 inh – ALDH1A1 (human) enzyme inhibition; P00352; Purified ALDH1A1, NADH fluorescence, propionaldehyde substrate; Potency, µM (highest dose often 75.3 µM), most hits filed as inhibitors; actives 7.3% (n = 220,000); AID 1030
Target sequence (P00352 whole entry, looked up): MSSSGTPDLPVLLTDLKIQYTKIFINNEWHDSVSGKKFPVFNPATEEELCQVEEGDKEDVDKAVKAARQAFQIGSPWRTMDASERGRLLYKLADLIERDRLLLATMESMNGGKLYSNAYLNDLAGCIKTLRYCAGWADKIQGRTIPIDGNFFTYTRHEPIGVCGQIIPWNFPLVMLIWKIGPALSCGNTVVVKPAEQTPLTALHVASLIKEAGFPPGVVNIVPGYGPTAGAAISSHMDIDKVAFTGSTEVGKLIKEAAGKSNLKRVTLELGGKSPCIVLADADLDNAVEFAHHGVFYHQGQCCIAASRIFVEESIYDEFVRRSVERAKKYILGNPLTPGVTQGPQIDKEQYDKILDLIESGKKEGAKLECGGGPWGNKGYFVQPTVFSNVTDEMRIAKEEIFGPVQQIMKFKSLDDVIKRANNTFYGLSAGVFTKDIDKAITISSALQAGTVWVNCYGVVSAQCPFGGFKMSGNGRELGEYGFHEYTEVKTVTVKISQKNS
IMPase Li inh – membrane-permeable IMPase blocker, potentiated with lithium; AID 1457; CHO-M1 cells, IP1 TR-FRET (IP-One), carbachol + lithium; actives 0.35% (n = 210,000); Potency, µM (doses to about 59.4 µM), most hits filed as inhibitors; active = well fitted curve in the direction sought with a large enough effect; inconclusive = small, poorly fitted or top-dose-only effect, or another doubt; inactive = no such curve, though single readings can be large; an effect the other way counts as inactive or inconclusive;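 note: IP1 builds up when IMPase is blocked and the TR-FRET signal falls; nearly all actives have a fitted effect of over 50% in size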
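IP1 accumulation measured by competitive TR-FRET in lysed CHO-M1 cells after 30 min compound exposure at 37C, with a small lithium addition to potentiate weak responses. Hill-equation AC50 from ratio and donor-channel data.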
Each line names hits and unclear results; the compound was inactive in the other large screens. This is a sample that favours compounds with a hit; in the whole collection about 11% have one here. Unless noted, calls come from the whole dose curve; as a rule, active = well fitted inhibition curve with a large enough effect (not every such curve was filed as active); inconclusive = small, poorly fitted or top-dose-only effect, or another doubt; inactive = no such curve, though single readings can be large or run the other way.

Brc1ccccc1-c1nnc(-c2cccnc2)o1	PNC assembly inh -81.2
Cc1ccc(-c2cc(C(=O)OCC(=O)Nc3cc(C)on3)c3ccccc3n2)c(C)c1	PNC assembly inh -82
N#Cc1nc(-c2cccc3ccccc23)oc1NCCN1CCCCC1	HPGD inh inconclusive, ALDH1A1 inh inconclusive, IMPase Li inh 11µM
NC(Cc1c[nH]c2ccccc12)C(=O)NCC(=O)O (stereo not given)	none (no result: PNC assembly inh)
O=C(CCn1nnc(-c2cccs2)n1)N1CCc2ccccc2C1	PNC assembly inh inconclusive, HPGD inh 16µM, ALDH1A1 inh 28µM
Cc1cccc(NC(=S)NNC(=O)c2csc3c2CCCC3)c1	12-hLO inh inconclusive, ALDH1A1 inh inconclusive
COc1ccc(-n2nnnc2SCC(=O)N2CCOCC2)cc1	none
COc1ccc(NC(=O)C(=O)NCCN2CCN(C(=O)c3cccs3)CC2)cc1	ALDH1A1 inh inconclusive
CC1(O)CC2C(CC1O)C2(C)C (stereo not given)	none (no result: IMPase inh, PNC assembly inh)
O=S(=O)(c1ccccc1)N1CCC2(CC1)CN(c1ccccc1)C2	ALDH1A1 inh 14µM (no result: IMPase inh, PNC assembly inh)
O=C(NC(=S)NCCSc1ccccc1)c1cccnc1	PNC assembly inh -95, ALDH1A1 inh 14µM (no result: IMPase inh)
COc1ccc(-c2nc3cnc(N(C)C)nc3n(Cc3ccc(F)cc3)c2=O)cc1	ALDH1A1 inh inconclusive (no result: IMPase inh, PNC assembly inh, 12-hLO inh, HPGD inh)
CC(C)(C)n1nc2c(c1NC(=O)c1ccc(S(=O)(=O)N3CCCCC3)cc1)CS(=O)C2 (stereo not given)	ALDH1A1 inh 25µM
C(=C/c1ccccc1)/CN1CCN(C(c2ccccc2)c2ccccc2)CC1	none (no result: PNC assembly inh)
O=C(c1cnc2nc3ccccc3n2c1)c1cc(F)ccc1O	ALDH1A1 inh 4.5µM (no result: IMPase inh, PNC assembly inh, 12-hLO inh, HPGD inh)
O=c1[nH]c(CN2CCCCC2)nc2ccccc12	none
CCN1CCc2c(sc(NC(=S)NC(=O)c3ccccc3)c2C#N)C1	ALDH1A1 inh inconclusive
Cc1cc(C)n(-c2nc3sc4c(c3c3nnc(SCC(N)=O)n23)CC(C)(C)OC4)n1	PNC assembly inh -100.0
C=CCN1c2ccccc2[C@]23C[C@@H](C(=O)OC)N(S(=O)(=O)c4cccs4)C2=NC(C(=O)OC)=C(C(=O)OC)[C@H]13	none (no result: IMPase inh, PNC assembly inh)
Cc1cc(O)c(C=Nc2cccc(Cl)c2)c(=O)o1	none
C/C(Cn1nc([N+](=O)[O-])cc1C)=N\NC(=O)COc1ccccc1[N+](=O)[O-]	PNC assembly inh inconclusive, ALDH1A1 inh 14µM (no result: IMPase inh)
CCOC(=O)c1c(NC(=O)c2cccs2)sc(C(=O)N(C)C)c1C	HPGD inh 15.8µM, ALDH1A1 inh 22.4µM
Cc1ccc(-c2nc(N)sc2CC(=O)OCC(=O)NCCC(C)C)cc1	none (no result: IMPase inh)
CNC(=O)CCc1nc(-c2ccc(C(C)(C)C)cc2)no1	none
COC(=O)CCC(=O)Nc1sc2c(c1C#N)CCCC2	PNC assembly inh inconclusive, ALDH1A1 inh 11µM (no result: HPGD inh, IMPase Li inh)
CC(=C1C(=O)c2ccccc2C1=O)N1CCC(C(N)=O)(N2CCCCC2)CC1	ALDH1A1 inh 20µM
CN(C)CCNS(=O)(=O)c1ccc(Cl)cc1	PNC assembly inh -100.0
O=S(=O)(NNc1ccc(Cl)nn1)c1ccc(F)cc1	PNC assembly inh -87.9, HPGD inh 3.55µM, ALDH1A1 inh 28.2µM (no result: IMPase inh)
Cc1cccc(NS(=O)(=O)c2cc(C(=O)OCC(=O)Nc3cc(C)on3)ccc2C)c1	PNC assembly inh inconclusive
CCCCNC(=O)C(c1ccc(OCC(=O)OC)c(C(=O)OC)c1)N(Cc1ccccn1)C(=O)CCCCCN1C(=O)NC(c2ccc(-c3ccccc3)cc2)C(C(=O)OCc2ccccc2)=C1C (stereo not given)	none (no result: IMPase inh, PNC assembly inh)
Cc1ccc(-c2nc(-c3ccccc3)no2)c(Cl)c1	HPGD inh 39.8µM
C/C=C\C1=C(CO)[C@H](O)[C@H]2OC2[C@@H]1O (stereo not given in full)	none (no result: IMPase inh, PNC assembly inh, 12-hLO inh, HPGD inh, IMPase Li inh)
CC(=O)OC1CC[C@]2(C)C(=CCC3C4CCC(C(C)CCCC(C)C)[C@]4(C)CCC32)C1 (stereo not given in full)	none (no result: IMPase inh, PNC assembly inh)
O=C1C=C(NCCN2CCOCC2)C(=O)c2cnccc21	PNC assembly inh -82 (no result: IMPase inh)
Cc1cc(C)c2nc(N3CCC(C(=O)N4CCN(C(=O)c5ccco5)CC4)CC3)sc2c1	ALDH1A1 inh 13µM
COC(=O)Cn1c(=NC(=O)c2ccc(OC)c(OC)c2)sc2cc(OC)ccc21	HPGD inh inconclusive, ALDH1A1 inh inconclusive, IMPase Li inh 8.91µM (no result: IMPase inh)
